Assay results: the supplement of paper PMC6411743
± gives the standard deviation of the averaged measurements. Targets with the largest changes are over-represented here; the source holds about 6,500 in all.

Compound: Nc1ncnc2c1ncn2[C@@H]1O[C@H](COP(=O)(O)OP(=O)(O)OP(=O)(O)O)[C@@H](O)[C@H]1O [adenosine triphosphate]
Assay: NP40-soluble protein abundance relative to vehicle (solubility fold change) (ratio); higher = more soluble protein in presence of ATP
Outline: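 In three independent experiments, Jurkat crude lysate made by Dounce homogenisation was treated for 10 min at room temperature and then 3 min at 37 °C with eight concentrations ranging from 0.1 to 10 mM. It was then solubilised with 0.8% NP40 plus benzonase for 60 min at 4 °C and ultracentrifuged. The supernatant was TMT-labelled for LC-MS/MS, and each value is the fold change against the detergent-processed vehicle for the same replicate, using vsn-normalised intensities.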

Sequence of UniProt Q8TED0 (Q8TED0 whole entry, one chain of several): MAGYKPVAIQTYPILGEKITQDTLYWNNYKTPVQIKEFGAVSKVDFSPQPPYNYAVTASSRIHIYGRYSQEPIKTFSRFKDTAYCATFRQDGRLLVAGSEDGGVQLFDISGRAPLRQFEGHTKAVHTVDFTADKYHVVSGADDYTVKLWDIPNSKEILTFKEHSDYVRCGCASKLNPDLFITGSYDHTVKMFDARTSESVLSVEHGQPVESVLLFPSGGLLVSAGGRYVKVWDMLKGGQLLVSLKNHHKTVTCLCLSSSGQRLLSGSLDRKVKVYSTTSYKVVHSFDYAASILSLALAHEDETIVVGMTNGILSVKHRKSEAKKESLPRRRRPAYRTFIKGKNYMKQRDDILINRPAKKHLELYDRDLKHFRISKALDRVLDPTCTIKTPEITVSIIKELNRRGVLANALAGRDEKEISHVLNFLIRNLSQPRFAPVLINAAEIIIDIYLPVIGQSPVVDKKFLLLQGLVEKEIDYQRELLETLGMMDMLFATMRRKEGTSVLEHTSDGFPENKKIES
Sequence of UniProt Q499Z4 (Q499Z4 whole entry): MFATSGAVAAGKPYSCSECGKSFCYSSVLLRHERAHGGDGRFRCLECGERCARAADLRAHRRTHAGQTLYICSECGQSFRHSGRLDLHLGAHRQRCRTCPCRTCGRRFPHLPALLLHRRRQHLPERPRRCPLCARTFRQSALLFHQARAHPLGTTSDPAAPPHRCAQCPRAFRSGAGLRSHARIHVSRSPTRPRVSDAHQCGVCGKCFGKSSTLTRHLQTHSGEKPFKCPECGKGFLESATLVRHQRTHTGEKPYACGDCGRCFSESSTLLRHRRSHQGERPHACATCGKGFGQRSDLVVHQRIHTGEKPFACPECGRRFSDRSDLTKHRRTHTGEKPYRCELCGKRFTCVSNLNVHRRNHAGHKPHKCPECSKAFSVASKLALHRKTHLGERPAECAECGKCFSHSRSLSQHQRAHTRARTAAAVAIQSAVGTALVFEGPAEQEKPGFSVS
Sequence of UniProt Q8NFG4 (Q8NFG4 whole entry): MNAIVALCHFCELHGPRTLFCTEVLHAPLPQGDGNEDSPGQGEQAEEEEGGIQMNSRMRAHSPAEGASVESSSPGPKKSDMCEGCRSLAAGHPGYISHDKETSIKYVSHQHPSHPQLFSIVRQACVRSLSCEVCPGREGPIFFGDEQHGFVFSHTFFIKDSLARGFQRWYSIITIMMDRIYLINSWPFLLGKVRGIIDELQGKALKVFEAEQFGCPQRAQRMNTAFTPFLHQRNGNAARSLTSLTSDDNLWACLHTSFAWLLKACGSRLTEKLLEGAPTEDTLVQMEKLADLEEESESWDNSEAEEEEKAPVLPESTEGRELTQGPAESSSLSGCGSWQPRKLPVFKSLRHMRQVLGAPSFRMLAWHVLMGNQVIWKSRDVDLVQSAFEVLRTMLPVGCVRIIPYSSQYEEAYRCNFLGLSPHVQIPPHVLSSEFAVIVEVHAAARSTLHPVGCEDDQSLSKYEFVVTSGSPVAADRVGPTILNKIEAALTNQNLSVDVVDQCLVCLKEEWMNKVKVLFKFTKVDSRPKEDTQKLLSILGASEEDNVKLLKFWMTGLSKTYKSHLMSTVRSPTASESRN
Sequence of UniProt Q12872 (Q12872 whole entry): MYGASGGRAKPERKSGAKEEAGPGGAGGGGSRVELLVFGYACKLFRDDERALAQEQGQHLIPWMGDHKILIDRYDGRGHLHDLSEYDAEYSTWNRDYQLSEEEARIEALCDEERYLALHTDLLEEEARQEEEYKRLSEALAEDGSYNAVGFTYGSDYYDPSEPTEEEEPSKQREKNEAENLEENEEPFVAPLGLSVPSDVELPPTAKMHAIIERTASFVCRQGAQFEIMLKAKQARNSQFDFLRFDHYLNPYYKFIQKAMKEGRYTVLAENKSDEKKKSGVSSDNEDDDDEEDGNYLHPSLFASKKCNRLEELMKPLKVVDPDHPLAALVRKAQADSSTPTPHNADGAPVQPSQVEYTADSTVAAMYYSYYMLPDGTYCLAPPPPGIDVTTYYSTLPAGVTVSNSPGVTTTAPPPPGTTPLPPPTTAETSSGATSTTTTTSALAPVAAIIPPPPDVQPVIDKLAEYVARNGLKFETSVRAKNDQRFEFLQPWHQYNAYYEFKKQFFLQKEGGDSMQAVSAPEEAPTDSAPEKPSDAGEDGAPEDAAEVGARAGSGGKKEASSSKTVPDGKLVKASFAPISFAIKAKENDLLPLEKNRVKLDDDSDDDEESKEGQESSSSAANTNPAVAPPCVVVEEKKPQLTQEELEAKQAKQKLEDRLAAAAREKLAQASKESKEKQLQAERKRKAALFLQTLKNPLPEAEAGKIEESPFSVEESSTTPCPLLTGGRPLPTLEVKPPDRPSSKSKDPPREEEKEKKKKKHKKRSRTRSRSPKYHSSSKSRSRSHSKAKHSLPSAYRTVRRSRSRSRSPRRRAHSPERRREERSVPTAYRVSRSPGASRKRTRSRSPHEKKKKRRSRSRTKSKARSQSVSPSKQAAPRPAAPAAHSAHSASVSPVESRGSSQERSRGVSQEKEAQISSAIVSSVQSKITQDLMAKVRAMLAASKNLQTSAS
Sequence of UniProt Q13601 (Q13601 whole entry): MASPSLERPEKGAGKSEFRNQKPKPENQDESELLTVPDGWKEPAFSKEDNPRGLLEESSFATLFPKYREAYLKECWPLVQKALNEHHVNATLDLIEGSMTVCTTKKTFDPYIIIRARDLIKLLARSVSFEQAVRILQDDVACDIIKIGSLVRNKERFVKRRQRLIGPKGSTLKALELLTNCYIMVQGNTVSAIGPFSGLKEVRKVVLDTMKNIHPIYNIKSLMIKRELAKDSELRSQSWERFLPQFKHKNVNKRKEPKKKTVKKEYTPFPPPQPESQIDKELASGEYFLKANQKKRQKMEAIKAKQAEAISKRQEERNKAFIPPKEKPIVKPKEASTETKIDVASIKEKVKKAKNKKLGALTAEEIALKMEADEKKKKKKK
Sequence of UniProt Q6IN85 (Q6IN85 whole entry): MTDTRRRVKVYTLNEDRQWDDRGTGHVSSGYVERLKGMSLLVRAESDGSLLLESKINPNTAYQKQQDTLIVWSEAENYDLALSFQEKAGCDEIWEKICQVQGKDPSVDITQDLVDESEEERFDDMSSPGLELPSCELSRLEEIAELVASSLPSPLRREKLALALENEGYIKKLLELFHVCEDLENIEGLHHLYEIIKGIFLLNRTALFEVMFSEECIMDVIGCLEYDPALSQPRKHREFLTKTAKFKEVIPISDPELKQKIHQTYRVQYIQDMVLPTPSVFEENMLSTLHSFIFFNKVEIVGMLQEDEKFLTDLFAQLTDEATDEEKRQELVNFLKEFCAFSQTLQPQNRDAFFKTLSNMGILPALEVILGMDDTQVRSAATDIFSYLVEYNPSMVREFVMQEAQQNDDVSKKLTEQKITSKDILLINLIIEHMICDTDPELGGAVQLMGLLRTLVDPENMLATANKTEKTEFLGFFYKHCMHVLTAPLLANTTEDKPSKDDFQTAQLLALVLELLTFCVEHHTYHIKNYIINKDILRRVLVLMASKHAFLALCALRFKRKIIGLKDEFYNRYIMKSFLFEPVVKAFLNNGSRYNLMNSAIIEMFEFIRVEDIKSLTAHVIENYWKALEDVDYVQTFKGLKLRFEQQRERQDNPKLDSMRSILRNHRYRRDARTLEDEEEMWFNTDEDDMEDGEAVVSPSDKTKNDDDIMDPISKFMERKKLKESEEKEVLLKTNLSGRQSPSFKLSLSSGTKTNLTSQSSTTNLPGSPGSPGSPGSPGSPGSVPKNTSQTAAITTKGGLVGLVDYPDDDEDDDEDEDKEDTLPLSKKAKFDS
Sequence of UniProt Q8TCD5 (Q8TCD5 whole entry, one chain of several): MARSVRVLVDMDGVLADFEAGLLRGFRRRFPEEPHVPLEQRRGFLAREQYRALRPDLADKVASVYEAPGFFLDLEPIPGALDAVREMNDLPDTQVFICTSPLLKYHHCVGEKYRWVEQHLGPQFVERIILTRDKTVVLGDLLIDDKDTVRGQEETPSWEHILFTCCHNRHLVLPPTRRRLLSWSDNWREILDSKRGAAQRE
Sequence of UniProt Q13137 (Q13137 whole entry, one chain of several): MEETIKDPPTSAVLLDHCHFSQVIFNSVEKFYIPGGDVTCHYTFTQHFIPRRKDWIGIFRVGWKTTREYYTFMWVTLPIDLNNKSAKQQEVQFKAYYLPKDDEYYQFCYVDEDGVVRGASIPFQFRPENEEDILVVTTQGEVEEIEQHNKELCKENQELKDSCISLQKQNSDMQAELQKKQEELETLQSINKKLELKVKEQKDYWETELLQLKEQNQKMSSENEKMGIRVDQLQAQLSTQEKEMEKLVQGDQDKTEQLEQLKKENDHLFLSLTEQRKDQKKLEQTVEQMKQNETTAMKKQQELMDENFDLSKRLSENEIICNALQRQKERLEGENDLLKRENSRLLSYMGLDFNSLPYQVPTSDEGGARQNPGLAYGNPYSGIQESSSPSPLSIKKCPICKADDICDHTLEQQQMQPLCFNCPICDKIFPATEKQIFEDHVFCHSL
Sequence of UniProt Q53HC0 (Q53HC0 whole entry): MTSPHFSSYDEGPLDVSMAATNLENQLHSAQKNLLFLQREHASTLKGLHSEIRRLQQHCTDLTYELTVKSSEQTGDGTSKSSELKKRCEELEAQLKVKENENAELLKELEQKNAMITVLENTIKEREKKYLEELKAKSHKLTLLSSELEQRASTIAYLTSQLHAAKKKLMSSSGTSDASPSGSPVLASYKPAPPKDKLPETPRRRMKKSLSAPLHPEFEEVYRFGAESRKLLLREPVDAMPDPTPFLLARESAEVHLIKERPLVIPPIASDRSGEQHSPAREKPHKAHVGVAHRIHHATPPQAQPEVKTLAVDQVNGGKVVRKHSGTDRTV
Sequence of UniProt Q86U90 (Q86U90 whole entry): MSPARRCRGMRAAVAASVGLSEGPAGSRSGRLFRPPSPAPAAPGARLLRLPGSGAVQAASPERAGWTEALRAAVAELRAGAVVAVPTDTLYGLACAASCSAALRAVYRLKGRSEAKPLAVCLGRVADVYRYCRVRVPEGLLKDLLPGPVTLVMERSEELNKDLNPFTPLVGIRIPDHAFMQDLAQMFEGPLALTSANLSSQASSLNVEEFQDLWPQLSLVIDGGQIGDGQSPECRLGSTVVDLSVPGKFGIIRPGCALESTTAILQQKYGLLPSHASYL

Target	NP40-soluble protein abundance (concentration: 1mM)	NP40-soluble protein abundance (concentration: 2mM)	NP40-soluble protein abundance (concentration: 4mM)	NP40-soluble protein abundance (concentration: 6mM)	NP40-soluble protein abundance (concentration: 8mM)	NP40-soluble protein abundance (concentration: 10mM)
UniProt Q2KHT3|Q2KHT3-2	1.04 ± 0.045	0.967 ± 0.1	0.963 ± 0.11	0.999 ± 0.093	1.04 ± 0.15	1.02 ± 0.17
UniProt Q8IY17|Q8IY17-3|Q8IY17-4|Q8IY17-2	1.05 ± 0.056	1.05 ± 0.033	1.028 ± 0.0096	1.01 ± 0.051	1.04 ± 0.04	1.06 ± 0.036
KRR1 (UniProt Q13601)	1.12 ± 0.012	1.16 ± 0.043	1.23 ± 0.066	1.27 ± 0.047	1.29 ± 0.026	1.42 ± 0.033
UniProt Q8NEJ9|Q8NEJ9-2	1.11 ± 0.12	1.13 ± 0.16	1.24 ± 0.064	1.29 ± 0.14	1.32 ± 0.058	1.34 ± 0.19
UniProt Q14498|Q14498-2	1.59 ± 0.14	1.72 ± 0.12	1.84 ± 0.12	1.93 ± 0.13	1.98 ± 0.15	2.02 ± 0.2
UniProt Q7L4P6|Q7L4P6-2	0.995 ± 0.085	1.12 ± 0.2	1.23 ± 0.3	1.2 ± 0.21	1.02 ± 0.096	1.12 ± 0.14
UniProt Q8TCD5|J3KRC4	1 ± 0.021	1.02 ± 0.04	1.01 ± 0.057	0.942 ± 0.15	1.01 ± 0.11	0.954 ± 0.091
AUH (UniProt Q13825)	0.96 ± 0.062	0.979 ± 0.049	0.967 ± 0.035	0.93 ± 0.082	0.96 ± 0.055	0.973 ± 0.036
EFTUD2 (UniProt Q15029)	1.12 ± 0.04	1.16 ± 0.047	1.21 ± 0.047	1.26 ± 0.075	1.41 ± 0.056	1.42 ± 0.12
FLCN (UniProt Q8NFG4)	1.02 ± 0.056	1 ± 0.037	1.05 ± 0.066	0.988 ± 0.058	0.977 ± 0.07	0.974 ± 0.033
KIF18A (UniProt Q8NI77)	1.09 ± 0.11	0.996 ± 0.2	1.09 ± 0.035	1.06 ± 0.013	1.09 ± 0.18	1.18 ± 0.16
UniProt Q86UY6	1.39 ± 0.18	1.46 ± 0.14	1.56 ± 0.21	1.66 ± 0.26	1.69 ± 0.21	1.69 ± 0.15
UniProt Q12872|Q12872-2	1.24 ± 0.083	1.33 ± 0.049	1.5 ± 0.049	1.77 ± 0.068	1.77 ± 0.066	1.93 ± 0.075
RABEP1 (UniProt Q15276)	0.942 ± 0.049	0.944 ± 0.032	0.928 ± 0.021	0.995 ± 0.054	0.895 ± 0.016	0.9135 ± 0.0042
COX17 (UniProt Q14061)	0.938 ± 0.1	0.895 ± 0.074	0.92 ± 0.1	0.963 ± 0.033	0.859 ± 0.056	0.847 ± 0.023
UniProt Q08170	1.58 ± 0.12	1.68 ± 0.08	1.66 ± 0.095	1.81 ± 0.058	1.68 ± 0.052	1.64 ± 0.073
UniProt Q6IN85	1.03 ± 0.066	0.979 ± 0.042	0.946 ± 0.041	0.991 ± 0.048	0.956 ± 0.047	0.935 ± 0.08
SNIP1 (UniProt Q8TAD8)	1.18 ± 0.044	1.22 ± 0.055	1.44 ± 0.085	1.57 ± 0.098	1.67 ± 0.11	1.8 ± 0.1
UniProt Q13137|Q13137-3|Q13137-4|Q13137-5|H0YBP4	0.962 ± 0.033	0.968 ± 0.032	0.9319 ± 0.0066	0.986 ± 0.03	0.941 ± 0.012	0.948 ± 0.026
PIGO (UniProt Q8TEQ8)	0.991 ± 0.035	1 ± 0.062	0.996 ± 0.02	0.979 ± 0.073	0.983 ± 0.051	1.01 ± 0.039
UniProt Q8TED0|H0Y8P4|Q8TED0-3	1.18 ± 0.18	1.22 ± 0.11	1.32 ± 0.18	1.43 ± 0.28	1.5 ± 0.24	1.77 ± 0.41
UniProt Q7L590|Q7L590-2|Q5T670	1.01 ± 0.11	1.07 ± 0.059	1.13 ± 0.044	1.01 ± 0.057	1.11 ± 0.12	1.14 ± 0.12
UniProt Q0VDD8-4	0.837 ± 0.098	0.884 ± 0.028	0.9026 ± 0.0016	0.9241 ± 0.0037	0.956 ± 0.13	1.06 ± 0.059
UniProt Q53HC0|Q53HC0-2	0.993 ± 0.083	0.918 ± 0.031	0.939 ± 0.082	0.993 ± 0.21	0.966 ± 0.092	0.922 ± 0.084
Q5VVD7|Q8IWE5 (UniProt Q8IWE5)	0.929 ± 0.047	0.998 ± 0.048	0.932 ± 0.04	0.953 ± 0.036	0.95 ± 0.04	0.955 ± 0.03
TTC19 (UniProt Q6DKK2)	0.971 ± 0.078	0.922 ± 0.037	0.973 ± 0.043	0.923 ± 0.04	0.985 ± 0.038	0.865 ± 0.094
YRDC (UniProt Q86U90)	0.928 ± 0.045	0.959 ± 0.05	0.93 ± 0.028	0.885 ± 0.043	0.896 ± 0.01	0.932 ± 0.017
ZNF672 (UniProt Q499Z4)	0.994 ± 0.061	1.07 ± 0.0039	1 ± 0.089	0.93 ± 0.078	0.996 ± 0.047	0.995 ± 0.016
GSPT2 (UniProt Q8IYD1)	1.035 ± 0.0061	1.023 ± 0.0095	1 ± 0.016	1.01 ± 0.02	0.991 ± 0.042	0.987 ± 0.037
UniProt Q8NB78	1.11 ± 0.064	1.09 ± 0.025	1.11 ± 0.08	0.998 ± 0.08	1.11 ± 0.035	1.09 ± 0.025
